Screening data as filed in PubChem.
KB-3-1 tox = qHTS assay for MDR1-selective chemotherapeutics: Primary screen using the parental adenocarcinoma cell KB-3-1. Potency, µM (titrated, usually from 46.1 µM), most hits filed as cytotoxic. actives 1.4% (n = 400,000). AID 1347075, 2019. KB-3-1 viability, CellTiter-Glo ATP luminescence, 72 h; further: on the % scale 0 is the no-effect control and ±100 the full control effect; nearly all actives have a fitted effect of over 60% in size
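KB-3-1 parental drug-naive adenocarcinoma cells in DMEM/10% FBS, incubated 72 h at 37 C with pin-transferred compounds across a concentration series. Viability by CellTiter-Glo luminescence; concentration-response curves fitted after normalization.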
KB-V1 cytotox = qHTS assay for MDR1-selective chemotherapeutics: Primary screen using the drug-selected MDR subline cells KB-V1; KB-V1 MDR cells viability, CellTiter-Glo, 72 h; Potency, µM (series often up to 46.1 µM), actives largely listed as cytotoxic; actives 3.4% (n = 400,000); further: on the % scale 0 is the no-effect control and ±100 the full control effect; nearly all actives have a fitted effect of over 60% in size
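In this primary screen, KB-V1 cells overexpressing P-gp are incubated with library compounds (lowest to highest concentration) for 72 h at 37 degrees C before a luminescent ATP viability read.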
SW480 rerep = A quantitative high throughput screen for small molecules that induce DNA re-replication in SW480 colon adenocarcinoma cells; SW480 DNA re-replication, Hoechst DNA content imaging, 48 h; actives 1.8% (n = 340,000); Potency, µM (titrated, usually from 46.1 µM), for inactives: top-dose re-replication activation, usual class: activators; further: % of control where 0% means no effect; nearly all actives have a fitted effect of over 55% in size
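Treated cells incubate 48 hr (37 C, 5% CO2), are stained 40 min with Hoechst, and nuclear fluorescence is enumerated; a rise in nuclei with high DNA signal marks re-replication.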
12-LOX inh = Primary qHTS assay for inhibitors of human arachidonate 12S-lipoxygenase (ALOX12): Round 2. Polyunsaturated fatty acid lipoxygenase ALOX12 (Homo sapiens), P18054. purified 12hLO, xylenol orange hydroperoxide absorbance. Potency, µM (top dose mostly 108 µM), for inactives: at the highest dose activity change, negative = inhibition, hits mostly inhibitors. actives 1.1% (n = 580,000). AID 1671190, 2021; further: on the % scale 0 is the no-effect control and ±100 the full control effect
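Purified human 12hLO at 150 nM in 25 mM Hepes, 0.01% Triton X-100, pH 7.0, preincubated 15 min at room temperature with compound. Reaction started with 40 uM arachidonic acid, 30 min at room temperature. Hydroperoxide measured by Fe-xylenol orange, 573/405 nm absorbance ratio.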
PINK1 modulator = A Quantitative High throughput Screen to Identify Chemical Modulators of PINK1 Expression; PINK1 immunofluorescence, high-content cytometry, 24 h; Potency, µM (top dose mostly 76.6 µM), without a hit: top-dose activation (PINK1 increase), hits mostly activators; actives 0.2% (n = 410,000); AID 624263, 2012; active means well fitted activation curve with a large enough effect; inconclusive means small, poorly fitted or top-dose-only effect; cell line not stated here; further: % of control where 0% means no effect; nearly all actives have a fitted effect of over 65% in size
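Fluorescence from anti-PINK1 antibody, together with nuclear and cell stains, was scanned on a laser-scanning cytometer. Before staining, stable-line cells were incubated 24 hours with compounds at 5 concentrations; primary antibody 12 h at 10 degrees C.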
MCF10A rerep = A quantitative high throughput screen for small molecules that induce DNA re-replication in MCF 10a normal breast cells; AID 624296, 2012; Potency, µM (top dose mostly 46.1 µM), inactives show at the highest dose activity, positive = re-replication, actives largely listed as activators; actives 2.9% (n = 350,000); MCF 10A DNA re-replication, Hoechst nuclear intensity, 48 h; further: % of control where 0% means no effect; nearly all actives have a fitted effect of over 50% in size
The depositor's hits bear a star; i = inactive; ? = inconclusive; . = no result shown; ! = not active in a repeat; [ ] = dose if it differs, or a comment. Only some compounds are listed: those with a hit (about 5.8% of all), similar ones and a draw of the others. Unless noted, the call rests on the fitted dose curve; in most records, active means well fitted curve in the direction sought with a large enough effect; inconclusive means small, poorly fitted or top-dose-only effect, or another doubt; inactive means no such curve, though single readings can be large; an effect the other way counts as inactive or inconclusive. Potency means the concentration at half of the fitted maximal effect.

SMILES	KB-3-1 tox	KB-V1 cytotox	SW480 rerep	12-LOX inh	PINK1 modulator	MCF10A rerep
C=CCn1c(C)cc(C(=O)CSc2nc3ccccc3o2)c1C	?	15µM*	?	-11%	2%	23µM*
O=C(COc1coc(CN2CCN(c3ccc(F)cc3)CC2)cc1=O)NC1CCCCC1	?	4.1µM*	-1%	-11%	1%	8%
O=[N+]([O-])c1cnn(-c2nc(-c3ccco3)cc(C(F)(F)F)n2)c1	i	i	18µM*	-13%	4%	15%
O=C(Nc1nnc(-c2ccccc2)o1)c1cc(Cl)sc1Cl	?	i	-11%	2%	1%	?
O=C1CCN(C(=O)CCCc2ccccc2)CCCCCCN1	.	.	.	55%	.	.
CCc1ccc(CNC(=O)c2cc3cc(C)ccc3[nH]2)cc1	.	.	.	35µM*	.	.
CCn1c(=O)c2cc(C(=O)NCCOC)sc2c2ccccc21	i	i	-9%	-14%	1%	13%
Cn1c(=O)c(=O)n(C)c2cc(N3CCOCC3)c(NS(=O)(=O)c3ccc(Cl)cc3)cc21	i	i	.	-13%	3%	.
O=C(Cc1ccc(Cl)cc1)Nc1ccc2oc(=O)ccc2c1	i	i	1%	-27%	0%	2%
CC(C)NC(=O)COc1ncnc2ccc(Br)cc12	.	.	.	-14%	.	.
Cc1cccc(/C=N/NC(=O)c2ccc(NC(=O)c3ccc(F)cc3)cc2)n1	i	i	-30%	-12%	3%	21µM*
O=C(c1cc2cc(Cl)ccc2[nH]1)N1CCN(c2ccccc2F)CC1	i	i	-29%	0%	9%	-3%
CCOC(=O)c1c(C)[nH]c(C(=O)COC(=O)C2CC(=O)N(Cc3ccccc3)C2)c1C (centres undefined)	i	3.3µM*	-16%	0%	-3%	-1%
CN(C)c1ccc(/C=C2\C=Cc3cc([N+](=O)[O-])ccc32)cc1	?	i	.	.	1%	.
CC(=O)Nc1ccc2nc(NC(=O)c3ccc([N+](=O)[O-])o3)sc2c1	9.2µM*	16µM*	3.3µM*	19%	2%	0.65µM*
CCCCCn1c(CN2CCCCC2C)nc2c1c(=O)n(C)c(=O)n2C (centres undefined)	i	4.6µM*	-5%	0%	1%	?
CCN(CC)C(=O)C(C)N(C#N)c1nc(NC(C)C)nc(NC(C)C)n1 (centres undefined)	i	9.2µM*	2%	-4%	17%[38.3 µM]	4%
CCOc1ccc(OCCCC(=O)N2CCN(S(=O)(=O)c3ccc(Cl)cc3)CC2)cc1	i	?	3%	45µM*	1%	17%
O=C(CSc1nc2ccccc2c(=O)n1Cc1ccco1)NCc1ccccc1	i	i	-5%	4%	21%[38.3 µM]	?
O=C(NC1CCCCC1)C1CCN(C2=NS(=O)(=O)c3ccccc32)CC1	.	.	.	-25%	.	.
CCNC(=S)Nc1ccc2c(c1)c(=O)n(C)n2Cc1cccc(C(F)(F)F)c1	i	?	.	?	0%	.
c1ccc2c(c1)ncn2-n1cccc1	.	.	.	17%	.	.
N#Cc1cc2c(=O)n3ccccc3nc2n(-c2ccc(Cl)cc2)c1=O	i	i	?	-18%	15%	0.52µM*
COc1cc(N(C)C)ccc1C=c1c2ccccc2n2c1cc(-c1ccccc1)[n+]2C	1µM*	?	?	?	-6%	8%
O=C(NCc1ccccc1F)Nc1ccc2oc(C3CC3)nc2c1	.	.	.	-4%	.	.
COc1ccc(NC(=O)c2ccc(CN3CCN(c4ccccc4)CC3)cc2)cc1OC	?	16µM*	4%	.	5%	-2%
COc1ccccc1-c1cc(C(=O)NCCc2ccccc2)no1	?	12µM*!	?	-17%	6%	15µM*
